In ChEMBL document CHEMBL1961873, “Compounds: GSK PKIS; Assays: Nanosyn kinase panel” (2012):
Where “and” joins values, the source holds several entries; their conditions need not be identical. Equal entries are not always repeated.

Legend:
[1] = biological target: Calcium/calmodulin-dependent protein kinase type II subunit alpha (Homo sapiens) (UniProt Q9UQM7); settings: at 1 µM;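 also: reported value is a mean percent inhibition of CAMK2A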
[2] = biological target: Calcium/calmodulin-dependent protein kinase type II subunit delta (Homo sapiens) (UniProt Q13557); settings: at 0.1 µM
[3] = biological target: Calcium/calmodulin-dependent protein kinase type II subunit delta (Homo sapiens) (UniProt Q13557); settings: at 1 µM
[4] = biological target: T1, Calcium/calmodulin-dependent protein kinase type IV (Homo sapiens) (UniProt Q16566); settings: at 0.1 µM
T1 sequence (whole entry): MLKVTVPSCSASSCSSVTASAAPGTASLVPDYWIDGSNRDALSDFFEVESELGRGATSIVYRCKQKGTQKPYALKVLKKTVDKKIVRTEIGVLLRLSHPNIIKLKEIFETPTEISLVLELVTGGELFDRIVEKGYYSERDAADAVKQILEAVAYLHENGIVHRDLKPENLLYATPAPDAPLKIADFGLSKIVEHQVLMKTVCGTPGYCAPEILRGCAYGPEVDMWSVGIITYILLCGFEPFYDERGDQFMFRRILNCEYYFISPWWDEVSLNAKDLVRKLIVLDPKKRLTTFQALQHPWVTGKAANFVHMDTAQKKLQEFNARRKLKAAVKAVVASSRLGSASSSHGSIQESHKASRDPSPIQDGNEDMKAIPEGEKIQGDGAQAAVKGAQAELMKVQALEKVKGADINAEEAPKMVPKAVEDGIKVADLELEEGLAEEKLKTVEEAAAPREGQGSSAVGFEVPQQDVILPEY

[5] = biological target: T1, Calcium/calmodulin-dependent protein kinase type IV (Homo sapiens); settings: at 1 µM
[6] = biological target: T2, Serine/threonine-protein kinase Chk1 (Homo sapiens) (UniProt O14757); settings: at 0.1 µM
T2 sequence (whole entry): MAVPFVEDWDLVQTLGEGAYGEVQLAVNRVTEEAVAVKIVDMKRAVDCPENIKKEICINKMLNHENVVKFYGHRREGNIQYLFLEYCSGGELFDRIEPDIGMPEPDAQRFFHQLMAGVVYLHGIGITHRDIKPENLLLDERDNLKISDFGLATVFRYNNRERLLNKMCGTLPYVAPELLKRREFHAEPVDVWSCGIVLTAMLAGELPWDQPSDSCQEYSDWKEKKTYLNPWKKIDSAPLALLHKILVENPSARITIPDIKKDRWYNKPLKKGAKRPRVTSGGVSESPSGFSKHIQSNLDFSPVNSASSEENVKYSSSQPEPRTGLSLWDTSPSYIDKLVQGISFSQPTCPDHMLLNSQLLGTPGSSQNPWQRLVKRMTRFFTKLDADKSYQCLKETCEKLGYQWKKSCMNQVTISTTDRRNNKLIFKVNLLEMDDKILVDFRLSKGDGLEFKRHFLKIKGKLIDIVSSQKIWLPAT

[7] = biological target: T2, Serine/threonine-protein kinase Chk1 (Homo sapiens); settings: at 1 µM
[8] = biological target: Serine/threonine-protein kinase Chk2 (Homo sapiens) (UniProt O96017); settings: at 0.1 µM
[9] = biological target: Serine/threonine-protein kinase Chk2 (Homo sapiens) (UniProt O96017); settings: at 1 µM
[10] = biological target: Death-associated protein kinase 1 (Homo sapiens) (UniProt P53355); settings: at 0.1 µM
[11] = biological target: Death-associated protein kinase 1 (Homo sapiens) (UniProt P53355); settings: at 1 µM
[12] = biological target: T3, Serine/threonine-protein kinase DCLK2 (Homo sapiens) (UniProt Q8N568); settings: at 0.1 µM
T3 sequence (whole entry): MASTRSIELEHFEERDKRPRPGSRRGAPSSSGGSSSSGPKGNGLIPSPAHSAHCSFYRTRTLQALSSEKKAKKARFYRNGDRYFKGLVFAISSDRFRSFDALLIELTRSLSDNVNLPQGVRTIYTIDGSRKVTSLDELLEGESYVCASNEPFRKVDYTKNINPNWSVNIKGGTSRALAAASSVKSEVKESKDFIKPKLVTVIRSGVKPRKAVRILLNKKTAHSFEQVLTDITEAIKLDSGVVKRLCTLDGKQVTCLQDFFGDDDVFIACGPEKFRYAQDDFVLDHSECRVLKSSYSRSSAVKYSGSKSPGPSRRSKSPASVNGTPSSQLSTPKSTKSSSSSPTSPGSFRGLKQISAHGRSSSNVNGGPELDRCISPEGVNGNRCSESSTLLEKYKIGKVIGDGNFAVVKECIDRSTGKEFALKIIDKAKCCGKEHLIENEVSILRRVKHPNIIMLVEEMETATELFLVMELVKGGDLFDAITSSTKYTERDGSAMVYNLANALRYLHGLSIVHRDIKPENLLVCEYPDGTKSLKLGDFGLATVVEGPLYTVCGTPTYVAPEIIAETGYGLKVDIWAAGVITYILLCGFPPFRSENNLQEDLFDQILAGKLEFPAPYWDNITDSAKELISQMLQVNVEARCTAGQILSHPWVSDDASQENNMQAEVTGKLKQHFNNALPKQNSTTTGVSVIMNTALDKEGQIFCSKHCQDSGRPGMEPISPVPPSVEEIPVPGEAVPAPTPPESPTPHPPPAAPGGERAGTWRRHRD

[13] = biological target: T3, Serine/threonine-protein kinase DCLK2 (Homo sapiens); settings: at 1 µM
[14] = biological target: MAP kinase-activated protein kinase 2 (Homo sapiens) (UniProt P49137); settings: at 0.1 µM
[15] = biological target: MAP kinase-activated protein kinase 2 (Homo sapiens) (UniProt P49137); settings: at 1 µM
[16] = biological target: MAP kinase-activated protein kinase 3 (Homo sapiens) (UniProt Q16644); settings: at 0.1 µM
[17] = biological target: MAP kinase-activated protein kinase 3 (Homo sapiens) (UniProt Q16644); settings: at 1 µM
[18] = biological target: Serine/threonine-protein kinase MARK1 (Homo sapiens) (UniProt Q9P0L2); settings: at 0.1 µM
[19] = biological target: Serine/threonine-protein kinase MARK1 (Homo sapiens) (UniProt Q9P0L2); settings: at 1 µM
[20] = biological target: MAP/microtubule affinity-regulating kinase 3 (Homo sapiens) (UniProt P27448); settings: at 0.1 µM;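 also: mean percent inhibition of MARK3 kinase activity, measured within the GSK PKIS screening panel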

Death-associated protein kinase 1 (Homo sapiens), sequence (P53355 whole entry, looked up): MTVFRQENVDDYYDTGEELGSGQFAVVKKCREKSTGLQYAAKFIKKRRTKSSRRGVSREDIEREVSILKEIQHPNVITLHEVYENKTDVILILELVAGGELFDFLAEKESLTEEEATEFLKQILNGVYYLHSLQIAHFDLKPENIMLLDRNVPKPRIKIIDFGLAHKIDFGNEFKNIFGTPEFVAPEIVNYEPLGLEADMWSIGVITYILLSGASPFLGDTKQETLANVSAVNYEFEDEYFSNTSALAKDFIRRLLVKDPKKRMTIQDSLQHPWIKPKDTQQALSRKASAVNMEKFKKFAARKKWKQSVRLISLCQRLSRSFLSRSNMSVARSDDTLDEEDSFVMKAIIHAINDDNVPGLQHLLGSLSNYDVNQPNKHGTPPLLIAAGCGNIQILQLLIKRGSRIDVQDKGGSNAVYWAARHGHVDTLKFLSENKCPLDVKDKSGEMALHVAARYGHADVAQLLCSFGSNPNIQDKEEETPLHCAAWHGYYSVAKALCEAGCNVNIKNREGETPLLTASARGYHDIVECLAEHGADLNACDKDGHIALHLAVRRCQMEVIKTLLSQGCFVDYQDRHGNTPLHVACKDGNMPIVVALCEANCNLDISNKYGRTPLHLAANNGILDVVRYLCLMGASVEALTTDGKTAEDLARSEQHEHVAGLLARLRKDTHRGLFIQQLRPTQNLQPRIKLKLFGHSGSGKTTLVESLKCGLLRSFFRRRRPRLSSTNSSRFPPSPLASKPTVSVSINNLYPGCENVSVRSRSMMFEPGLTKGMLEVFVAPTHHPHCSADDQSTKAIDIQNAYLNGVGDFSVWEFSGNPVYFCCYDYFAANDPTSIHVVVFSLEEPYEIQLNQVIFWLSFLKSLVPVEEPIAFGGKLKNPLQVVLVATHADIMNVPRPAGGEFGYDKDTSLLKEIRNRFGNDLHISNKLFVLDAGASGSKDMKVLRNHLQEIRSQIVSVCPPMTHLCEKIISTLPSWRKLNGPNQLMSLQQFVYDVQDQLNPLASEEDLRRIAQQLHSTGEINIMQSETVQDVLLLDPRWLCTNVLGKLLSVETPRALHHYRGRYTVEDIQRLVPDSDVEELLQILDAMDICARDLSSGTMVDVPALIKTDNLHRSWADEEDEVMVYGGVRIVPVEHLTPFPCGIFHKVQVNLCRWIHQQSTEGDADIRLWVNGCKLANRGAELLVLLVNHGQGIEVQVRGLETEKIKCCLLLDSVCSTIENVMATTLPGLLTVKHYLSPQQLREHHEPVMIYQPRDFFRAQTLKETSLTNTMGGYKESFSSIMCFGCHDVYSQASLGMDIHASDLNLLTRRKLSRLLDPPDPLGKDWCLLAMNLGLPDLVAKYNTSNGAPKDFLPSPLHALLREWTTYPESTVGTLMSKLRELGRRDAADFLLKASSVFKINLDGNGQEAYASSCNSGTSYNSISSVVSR
MAP kinase-activated protein kinase 2 (Homo sapiens), sequence (P49137 whole entry, looked up): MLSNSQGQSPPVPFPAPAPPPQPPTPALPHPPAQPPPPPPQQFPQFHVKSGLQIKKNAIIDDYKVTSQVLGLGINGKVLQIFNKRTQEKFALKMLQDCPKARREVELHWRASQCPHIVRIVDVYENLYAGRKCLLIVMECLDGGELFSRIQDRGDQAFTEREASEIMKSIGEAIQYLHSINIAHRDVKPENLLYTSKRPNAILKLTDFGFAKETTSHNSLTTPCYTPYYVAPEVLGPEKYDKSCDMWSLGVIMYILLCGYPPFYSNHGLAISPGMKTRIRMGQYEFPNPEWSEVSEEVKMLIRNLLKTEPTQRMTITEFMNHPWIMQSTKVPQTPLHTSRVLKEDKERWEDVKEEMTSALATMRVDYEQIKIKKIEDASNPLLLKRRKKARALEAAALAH
Serine/threonine-protein kinase MARK1 (Homo sapiens), sequence (Q9P0L2 whole entry, looked up): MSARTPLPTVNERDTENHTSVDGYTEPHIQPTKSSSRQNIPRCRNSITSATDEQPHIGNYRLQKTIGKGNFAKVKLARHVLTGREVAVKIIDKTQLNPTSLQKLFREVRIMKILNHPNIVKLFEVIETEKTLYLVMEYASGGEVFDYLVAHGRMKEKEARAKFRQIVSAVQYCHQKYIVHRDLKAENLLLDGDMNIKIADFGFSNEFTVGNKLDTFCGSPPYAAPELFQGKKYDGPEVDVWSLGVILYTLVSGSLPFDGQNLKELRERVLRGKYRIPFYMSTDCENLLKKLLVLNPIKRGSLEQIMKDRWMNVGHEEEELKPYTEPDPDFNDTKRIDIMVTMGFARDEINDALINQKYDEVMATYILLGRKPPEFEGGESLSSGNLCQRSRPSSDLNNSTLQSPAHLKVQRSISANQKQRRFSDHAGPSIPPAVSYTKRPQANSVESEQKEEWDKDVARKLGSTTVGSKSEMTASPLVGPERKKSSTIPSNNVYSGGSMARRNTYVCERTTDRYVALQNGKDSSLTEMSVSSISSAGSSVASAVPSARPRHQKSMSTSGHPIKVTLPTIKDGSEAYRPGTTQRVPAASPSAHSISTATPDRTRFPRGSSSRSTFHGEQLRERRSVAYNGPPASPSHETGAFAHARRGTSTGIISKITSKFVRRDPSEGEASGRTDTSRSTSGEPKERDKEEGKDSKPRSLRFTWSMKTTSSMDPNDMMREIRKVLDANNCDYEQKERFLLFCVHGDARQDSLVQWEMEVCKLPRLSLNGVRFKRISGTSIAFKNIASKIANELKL
Calcium/calmodulin-dependent protein kinase type II subunit delta (Homo sapiens), sequence (Q13557 whole entry): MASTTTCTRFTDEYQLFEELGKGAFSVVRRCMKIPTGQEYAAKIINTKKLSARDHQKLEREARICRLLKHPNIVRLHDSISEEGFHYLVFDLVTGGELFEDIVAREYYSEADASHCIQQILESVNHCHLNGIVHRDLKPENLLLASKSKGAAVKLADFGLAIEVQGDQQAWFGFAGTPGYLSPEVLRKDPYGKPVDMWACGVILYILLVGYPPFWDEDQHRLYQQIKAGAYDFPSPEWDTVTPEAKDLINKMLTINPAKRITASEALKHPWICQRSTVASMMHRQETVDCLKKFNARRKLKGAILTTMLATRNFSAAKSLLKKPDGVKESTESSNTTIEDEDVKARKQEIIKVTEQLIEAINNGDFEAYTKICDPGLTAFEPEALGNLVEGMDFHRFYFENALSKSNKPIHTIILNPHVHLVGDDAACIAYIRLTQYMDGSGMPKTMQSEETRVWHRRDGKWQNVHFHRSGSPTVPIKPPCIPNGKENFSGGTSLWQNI
Serine/threonine-protein kinase Chk2 (Homo sapiens), sequence (O96017 whole entry): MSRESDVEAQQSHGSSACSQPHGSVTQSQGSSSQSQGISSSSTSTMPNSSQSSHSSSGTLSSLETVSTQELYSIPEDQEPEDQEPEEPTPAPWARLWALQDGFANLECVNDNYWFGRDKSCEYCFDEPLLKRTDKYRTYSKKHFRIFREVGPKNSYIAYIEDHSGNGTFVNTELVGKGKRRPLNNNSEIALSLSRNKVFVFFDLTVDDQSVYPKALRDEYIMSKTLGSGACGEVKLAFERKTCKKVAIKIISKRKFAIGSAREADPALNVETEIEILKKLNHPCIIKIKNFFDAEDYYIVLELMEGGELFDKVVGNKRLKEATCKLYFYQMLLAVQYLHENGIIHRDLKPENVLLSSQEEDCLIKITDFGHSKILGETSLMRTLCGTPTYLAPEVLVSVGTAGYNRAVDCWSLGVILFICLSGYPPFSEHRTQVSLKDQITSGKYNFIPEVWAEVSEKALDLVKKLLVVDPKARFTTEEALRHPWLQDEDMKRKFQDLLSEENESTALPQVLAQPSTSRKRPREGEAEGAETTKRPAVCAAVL
Calcium/calmodulin-dependent protein kinase type II subunit alpha (Homo sapiens), sequence (Q9UQM7 whole entry): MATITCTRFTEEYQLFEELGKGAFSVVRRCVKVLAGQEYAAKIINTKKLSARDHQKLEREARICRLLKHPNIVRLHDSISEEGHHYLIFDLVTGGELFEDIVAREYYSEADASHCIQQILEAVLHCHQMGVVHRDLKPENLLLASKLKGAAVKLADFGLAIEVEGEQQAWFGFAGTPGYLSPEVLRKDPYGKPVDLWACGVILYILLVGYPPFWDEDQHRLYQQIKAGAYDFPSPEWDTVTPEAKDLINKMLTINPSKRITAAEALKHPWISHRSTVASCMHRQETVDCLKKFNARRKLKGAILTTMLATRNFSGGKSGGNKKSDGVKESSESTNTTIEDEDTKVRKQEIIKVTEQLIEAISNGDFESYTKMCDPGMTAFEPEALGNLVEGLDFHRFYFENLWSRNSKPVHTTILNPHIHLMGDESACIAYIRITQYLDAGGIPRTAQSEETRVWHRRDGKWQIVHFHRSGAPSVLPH
MAP kinase-activated protein kinase 3 (Homo sapiens), sequence (Q16644 whole entry, looked up): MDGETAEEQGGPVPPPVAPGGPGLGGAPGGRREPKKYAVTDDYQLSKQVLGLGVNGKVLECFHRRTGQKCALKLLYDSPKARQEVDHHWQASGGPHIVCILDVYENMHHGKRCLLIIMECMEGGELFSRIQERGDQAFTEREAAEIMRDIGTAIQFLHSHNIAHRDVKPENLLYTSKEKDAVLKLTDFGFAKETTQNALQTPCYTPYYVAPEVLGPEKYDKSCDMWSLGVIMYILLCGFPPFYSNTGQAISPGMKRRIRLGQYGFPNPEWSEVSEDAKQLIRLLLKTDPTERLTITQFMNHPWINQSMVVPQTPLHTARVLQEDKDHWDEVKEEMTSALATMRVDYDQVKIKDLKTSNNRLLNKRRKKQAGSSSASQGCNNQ

| Compound | inhibition [1] | inhibition [2] | inhibition [3] | inhibition [4] | inhibition [5] | inhibition [6] | inhibition [7] | inhibition [8] | inhibition [9] | inhibition [10] | inhibition [11] | inhibition [12] | inhibition [13] | inhibition [14] | inhibition [15] | inhibition [16] | inhibition [17] | inhibition [18] | inhibition [19] | inhibition [20] |
| --- | --- | --- | --- | --- | --- | --- | --- | --- | --- | --- | --- | --- | --- | --- | --- | --- | --- | --- | --- | --- |
| CS(=O)(=O)Nc1ccc(-c2ccc3c(NC(=O)C4CC4)n[nH]c3c2)cc1 | 3.84% | 3.65% | 3.38% | -0.67% | -0.43% | 1.65% | 1.61% | 4.58% | 7.38% | 2.51% | 4.64% | 1.42% | 1.42% | 1.53% | 1.14% | 3.27% | 3.44% | 2.32% | 2.73% | 3.47% |
| c1cnn2ncc(-c3ccnc(NCCCN4CCOCC4)n3)c2c1 | 6.81% | 3.65% | 3.72% | -0.02% | -0.41% | 0.25% | 1.83% | 2.74% | 3.47% | -0.4% | -0.07% | 1.46% | 1.43% | 1.81% | 2.19% | 4.59% | 4.86% | 1.78% | 5.05% | 2.58% |
| Nc1nccc(-c2c(-c3ccc(F)cc3)ncn2C2CCNCC2)n1 | -5.1% and -1.06% | -3.9% and -0.18% | 1.49% and 0.43% | 0% and 0.8% | -2.13% and 0% | -2.55% and 0.68% | -3.32% and -2.24% | -2.81% and -0.53% | -2.65% and -0.65% | -2.18% and -0.72% | -3.07% and -0.77% | 1.18% and 0.52% | -2.79% and 3.76% | -1.56% and -0.23% | -1.96% and -0.84% | 27.6% and 29.5% | 34.1% and 34.6% | -0.83% and 1.71% | -0.5% and 1.51% | -0.05% and -0.2% |
| CS(=O)(=O)Nc1ccc(-c2cc(-c3ccccc3)cc(C(N)=O)c2N)cc1 | -1.32% | 0.44% | 1.39% | -3.34% | -0.72% | 3.76% | 0.63% | 1.07% | 1.94% | 2.28% | 1.38% | -0.48% | 1.02% | 1.59% | 1.42% | 0.37% | 2.22% | 0.39% | 1.47% | -0.54% |
| CS(=O)(=O)CCNCc1ccc(-c2ccc3ncnc(Nc4ccc(OCc5ccccc5)cc4)c3c2)o1 | -1% | 2.72% | 1.68% | 2.07% | -0.36% | -1.5% | 0.28% | 3.41% | 12.9% | 3.08% | 1.36% | 1.31% | 1.03% | 1.2% | 0.72% | 3.13% | 2.48% | 3.03% | 2.05% | 0.62% |
| COc1cc(N2CCN(C(C)C)CC2)ccc1Nc1nc(Nc2cccc(F)c2C(=O)O)c2cc[nH]c2n1 | 4.14% | 3.26% | 6.33% | -2.13% | -1.74% | 1.97% | 6.1% | 4.99% | 26.3% | 3.88% | 2.32% | 0.91% | 1.63% | 2.14% | 1.32% | 4.39% | 4.68% | 3.19% | 8.61% | 4.95% |
| O=C(O[C@H]1CN[C@H](C#Cc2cc3ncnc(Nc4ccc5c(cnn5Cc5ccccc5)c4)c3s2)C1)N1CCOCC1 | -1.88% | 0.73% | 0.8% | 0.67% | -0.25% | 0.36% | -0.07% | -1.25% | 0.86% | -0.35% | -1.55% | -2.27% | -1.86% | -0.79% | -0.97% | 0% | -0.37% | 0.33% | 3.97% | -1.73% |
| c1ccc(-c2n[nH]cc2-c2ccnc(-c3ccc(OCCn4ccnc4)cc3)c2)nc1 | -1.38% | -0.35% | 0.74% | 0.1% | -0.86% | -5.5% | -4.71% | -3.83% | -2.77% | -7.91% | -8.69% | 6.53% | -6.73% | -2.58% | -2.83% | -3.24% | 4.97% | 1.59% | 3.61% | -0.18% |
| NS(=O)(=O)c1ccc(N/N=C2\C(=O)Nc3ccc(C(=O)NCc4ccncc4)cc32)cc1 | 5.1% | 3.39% | 11.8% | -2.17% | -4.16% | 2.58% | 11.1% | 4.18% | 19.2% | 4.72% | 4.92% | 3.49% | 0.04% | 2.73% | 3.71% | 4.05% | 2.16% | 7.5% | 40.7% | 4.2% |
| CCOc1ccc2c(-c3ccnc(Nc4cc(OC)cc(C(F)(F)F)c4)n3)cnn2n1 | -0.03% | 0.7% | 1.42% | 1.18% | -0.28% | 3.19% | 1.38% | -0.97% | 0.04% | 0.8% | 1.23% | -0.5% | 4.41% | 0.58% | -0.09% | 0.28% | -1.31% | -0.04% | 2.77% | -1.2% |
| CN1CCC(n2cnc(-c3ccc(F)cc3)c2-c2ccnc(NCCO)n2)CC1 | 3.86% | 1.32% | 3.99% | -3.49% | -5.99% | 1.6% | 6.89% | 4.1% | 5.51% | 4.37% | 5.18% | 1.63% | 0.48% | 2.06% | 2.43% | 27.6% | 37.2% | 3.31% | 7.7% | 4.03% |
| COc1cc(Nc2ncc(-c3ccccc3)o2)cc(OC)c1 | 1.52% | 3.94% | 7.34% | -1.03% | -1.65% | 1.69% | 0.7% | 4.6% | 5.38% | 2.51% | -0.73% | 1.65% | 1.7% | 2.4% | 1.2% | 3.76% | 3.61% | 1.26% | 4.72% | 3.35% |
| Fc1cccc(COc2ccc(Nc3ncncc3C#Cc3ccccc3)cc2Cl)c1 | 3.65% | 2.79% | 2.05% | -2.29% | -4.84% | 3.29% | 5.99% | 3.47% | 5.22% | 5.08% | 5.6% | 1.92% | -0.09% | 2.63% | 2.47% | 4.72% | 6.08% | 4.09% | 5.61% | 4.58% |
